Results: PubChem BioAssay AID2546 (National Center for Advancing Translational Sciences (NCATS), 2010)
In all, about 310,000 compounds went through this assay and about 11,000 (3.5%) were called active. Where a call stands in place of a potency, no number is given. Not shown: some 8% with an inconclusive outcome. Calls follow the shape of the dose curve; as a rule, active = well fitted inhibition curve with a large enough effect; inconclusive = small, poorly fitted or top-dose-only effect, or effect the other way; inactive = flat fitted curve, though single readings scatter. Only a selection was taken, and actives are over-represented in it overall.

Assay: VP16 counterscreen qHTS for inhibitors of ROR gamma transcriptional activity;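 also: Gal4-VP16 expression switched on by copper sulfate through the metallothionein promoter; nearly all actives have a fitted effect of over 50% in size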
Settings: Drosophila S2 Gal4-VP16 UAS-luciferase, luminescence, 20 h; series mostly up to 53.6 µM
Potency is read from the fitted curve at half-maximal effect.

Compound	Potency
O=C(COc1ccc(Br)cc1F)NC1CCN(Cc2ccccc2)CC1	inactive
CC(C)CNS(=O)(=O)c1ccc(CCC(=O)NCc2ccc(Cl)cc2)cc1	inactive
CN(C)c1ccc(-c2nnc(-c3cccnc3)o2)cc1	inactive
CN(c1ccc2nc3ccccc3c(=O)n2n1)C1CCCCC1	1.12 µM (active)
COc1cc(/C=N/O)cc(Br)c1OS(=O)(=O)c1ccc(C)cc1	11.2 µM (active)
COc1cc(C(=O)N[C@@H](C)C(=O)NCc2ccco2)cc(OC)c1OC	inactive
CC1CCN(Cc2nc(-c3ccc(Cl)cc3)no2)CC1	inactive
COC(C(=O)Nc1ccc(C(C)=O)cc1)c1ccccc1 (stereo not drawn)	inactive
Cc1cc(C)c2nc(N(CCN(C)C)C(=O)/C=C/c3cccs3)sc2c1	inactive
O=C(c1cc(C(F)(F)F)cc(C(F)(F)F)c1)N1CCC2(CCCN(c3ccccn3)C2)CC1	12.6 µM (active)
C=C(C)COc1ccc(-c2nc(N)ncc2-c2ccccc2OC)c(O)c1	inactive
Cc1ccccc1NC(=O)Nc1ccccc1N1CCCCC1	inactive
COCc1ccc(CN2CCC(Oc3ccc(C(=O)NCc4ccccn4)cc3)CC2)o1	inactive
Cn1c(Nc2cccc(Cl)c2)nc2ccccc21	inactive
O=C(c1ccc(Cl)cc1)N1N=C(c2ccccn2)CC1(O)C(F)(F)F (stereo not drawn)	4.47 µM (active)
O=C(O)CCC(=O)NCc1ccc2[nH]c3c(c2c1)CCCC3	inactive
N#C/C(=C(/O)COc1cccc2ccccc12)c1nc2ccccc2[nH]1	7.94 µM (active)
O=C(OCc1ccc(Br)cc1)c1cccc(-c2nnc(-c3ccccc3)o2)c1	inactive
Cc1cc(C)c(NC(=O)CSc2nc3ccncc3[nH]2)c(C)c1	inactive
CC(C)c1ccc(C(=O)OC2CCOC2=O)cc1 (stereo not drawn)	inactive
CC(=O)c1ccc(NC(=O)CCNS(=O)(=O)c2cc(Br)cnc2N)cc1	inactive
Cc1cc(C)n(CCNS(=O)(=O)c2ccc(Cl)cc2)n1	inactive
CCCCN1C(=S)NC[C@@H]1C(C)CC (stereo partly drawn)	10 µM (active)

Compound	Potency
CCOC(=O)c1ccc(NC(=O)Cn2nnc(-c3ccc(C)cc3)n2)cc1	inactive
CCn1c(O)c(N=NC(=O)c2cccc(S(=O)(=O)N3CCCCC3)c2)c2ccccc21	inactive
CC(Oc1ccccc1[N+](=O)[O-])C(=O)N/N=C/c1ccoc1 (stereo not drawn)	inactive
O=S1(=O)CCO[C@H]2Cc3ccccc3[C@H]2N1Cc1ccccc1	inactive
Cc1ccc(NC(=S)NCCN2CCOCC2)cc1	inactive
COCCCNC(=O)Cc1ccc(-n2c(C)nc3cccnc32)cc1	inactive
COC(=O)c1ccc(CSc2ccccc2C)o1	inactive
CCOc1ccc2nc(Nc3nc4ccc(NC(C)=O)cc4s3)sc2c1	7.08 µM (active)
COc1ccc(-c2nn(-c3ccccc3)cc2C(=O)Nc2nccs2)cc1OC	22.4 µM (active)
COc1ccc(S(=O)(=O)Nc2ccc3oc(C)c(C(C)=O)c3c2)cc1	11.2 µM (active)
CC1=CC(C)(C)Nc2ccc(OC(=O)CN3C(=O)C4CCCCC4C3=O)cc21 (stereo not drawn)	7.94 µM (active)
COc1cc(OC)c(C(=O)NCc2ccc3c(c2)OCO3)cc1OC	inactive
Cc1cc(-c2n[nH]c(=S)n2/N=C/c2ccco2)n[nH]1	inactive
CC(C)n1c(=S)[nH]c2cc(C(F)(F)F)ccc21	10 µM (active)
Cc1cc(-n2nc(C)cc2C)n2nc(C)c(-c3ccccc3)c2n1	inactive
CCC(C)c1ccccc1NC(=O)CN(C)CC(=O)Nc1ccccc1SC (stereo not drawn)	inactive
Cc1cc(/C=N/Nc2ccc([N+](=O)[O-])cn2)c(C)n1-c1cccc(C(=O)O)c1	inactive
Cn1ccnc1SCC(=O)Nc1ccc2c(c1)OCCO2	inactive
COc1ccc(-n2c(=S)[nH]c3sc4c(c3c2=O)CCc2ccccc2-4)cc1	0.251 µM (active)
O=C(NNC(=O)C(O)c1ccccc1)NC1CCCCC1 (stereo not drawn)	inactive
COc1ccc2[nH]c3nc(SCC(=O)NC4CC4)nnc3c2c1	inactive
COC(=O)Cc1ccc(NC(=S)NCc2ccccc2)cc1	31.6 µM (active)
COc1cc(/C=C2\SC(=S)N(Nc3ncc(C(F)(F)F)cc3Cl)C2=O)cc(OC)c1OC	inactive

Compound	Potency
S=C1NC(c2ccccc2)=NCN1c1ccc(Br)cc1	20 µM (active)
CCN(CC)c1ccc(/C=N/Nc2nc(C)cc(=O)[nH]2)cc1	inactive
COc1ccc(-n2ncc3c(SCC(=O)NNC(C)=O)ncnc32)cc1	inactive
COc1ccccc1/C=N/N1CCN(Cc2ccccc2Cl)CC1	inactive
COc1cc(OC)cc(C(=O)NCCSCc2ccc(Cl)cc2)c1	inactive
O=S1(=O)N=C(N(CCO)/N=C/c2ccccc2F)c2ccccc21	inactive
Fc1cc(F)c2nc(N3CCOCC3)sc2c1	inactive
CCN1CCN(c2sc(S(C)(=O)=O)nc2S(=O)(=O)c2ccc(Cl)cc2)CC1	inactive
Cc1nc2ccccc2n1CC(=O)N/N=C/c1cccnc1	inactive
O=CN1CCN(C(=O)c2ccc3c(c2)OCO3)CC1	inactive
CCCOC(=O)Nc1sc2c(c1C(=O)OCC)CCC2	inactive
COc1cccc(C(=O)CC(=O)C(=O)Nc2ccc([N+](=O)[O-])cc2C)c1	inactive
Cc1ccnc(SCC(N)=O)n1	inactive
CCOC(=O)c1c(NC(=O)C(C)Sc2c[nH]c3ccccc23)sc2c1CCC2 (stereo not drawn)	inactive
COc1nnc(-c2ccc(C)c(S(=O)(=O)N(C)C)c2)c2ccccc12	inactive
CCCCN1C(=O)/C(=C2/Sc3ccc(Cl)cc3N2CC)SC1=S	inactive
COC(=O)C1(O)CC(C(C)C)=NN1C(=O)c1ccc(Cl)cc1 (stereo not drawn)	inactive
O=C(O)c1ccccc1C(=O)NC1=NN(c2ccccc2)CC1	inactive
C/C(=N\NC(=O)c1nc(C)cc(C)n1)c1ccccc1	inactive
Cc1occc1C(=O)NC1CCCN(Cc2ccc(CC(C)C)cc2)C1 (stereo not drawn)	inactive
CCNC(=S)N(CCN(CC)CC)Cc1cc2cc3c(cc2[nH]c1=O)OCCO3	inactive
CC(=O)Nc1ccc(NC(=O)C(C)OC(=O)c2ccccc2C(=O)c2ccc(Cl)c([N+](=O)[O-])c2)cc1 (stereo not drawn)	inactive
